Compound activity (PubChem BioAssay)
A selection: hits, their analogues and other compounds. The true share with any hit is near 21%.
Pf growth 96h: inhibits malaria parasite growth, 96 h; P. falciparum luciferase reporter growth, 96 h; Potency, µM (top dose mostly 28.7 µM), for the others: top-dose activity change, negative = inhibition, most hits filed as inhibitors; 320,000 compounds, 6.9% hits; also: potency is read from the fitted curve at half-maximal effect; % is scaled to controls: 0 for no effect and ±100 for the full control effect
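Two-generation exposure (96 h) targets delayed-death phenotype. Reporter parasites carrying integrated firefly luciferase, in red cells at 2% hematocrit and 0.05% parasitemia final, kept at 37 C, 5% CO2; luminescence loss indicates inhibition.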
Cycloheximide cs: counter-screen hit for Shiga toxin inhibitors, cycloheximide; cell reporter, cycloheximide protein synthesis inhibition counterscreen; max response, %; 300,000 compounds, 12% hits; in the data active = max response mostly above about 13%, no sharp cut-off; inactive = mostly below about 14%; also: read at 38.3 µM for the half of the compounds with a filed dose; 0% is about no effect
NS1 inh: influenza NS1 inhibition | Potency, µM (top dose mostly 46.1 µM), without a hit: at the highest dose activity, positive = more growth | 270,000 compounds, 0.4% hits | AID 2326; calls by dose curve; also: potency is read from the fitted curve at half-maximal effect; actives are rising curves; nearly all actives have a fitted effect of over 50% in size
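Growth recovery, yeast-based: influenza A NS1 expressed in S. cerevisiae causes slow growth, and suppressors are detected by OD600. The parent strain without NS1 is used as positive control.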
Shiga toxin inh: blocks Shiga toxin action in Vero cells; inhibition, % at 38.7 µM; 290,000 compounds, 9.2% hits; Vero cells, Shiga toxin protein synthesis inhibition reporter; in the data active = inhibition mostly above about 28%, no sharp cut-off; inactive = mostly below about 43%; also: 0% is about no effect
Pf growth 48h: P. falciparum growth inhibition at 48 hours (one generation); P. falciparum luciferase growth in erythrocytes, 48 h; Potency, µM (series often up to 28.7 µM), without a hit: at the highest dose activity change, negative = inhibition, actives largely listed as inhibitors; 310,000 compounds, 5.9% hits; AID 504832; also: potency is read from the fitted curve at half-maximal effect; % is scaled to controls: 0 for no effect and ±100 for the full control effect
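Cell-based growth assay: transgenic P. falciparum expressing firefly luciferase, cultured in red cells within RPMI 1640 containing 0.5% w/v Albumax, 24 mM bicarbonate and gentamycin. A drop in luciferase activity indicates inhibition.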
Starred values were filed as active, the others as inactive; i = inactive; ? = inconclusive; . = no result shown. Unless noted, calls follow the shape of the dose curve; as a rule, active = well fitted inhibition curve with a large enough effect; inconclusive = small, poorly fitted or top-dose-only effect, or another doubt; inactive = no such curve, though single readings can be large or run the other way.

SMILES | Pf growth 96h | Cycloheximide cs | NS1 inh | Shiga toxin inh | Pf growth 48h
O=C(CSc1nc(-c2ccccc2)cs1)NCc1ccco1 | . | 22* | -9% | 44* | 20%
COc1cccc(Nc2nc3cc(OC)ccc3cc2C#N)c1 | 5.2µM* | -3 | 4% | -9 | -1%
O=C(/C=C/c1ccccc1)Nc1ncn[nH]1 | -5% | 26* | -208% | 29 | 3%
COc1ccccc1N(Cc1cc2ccc(C)cc2[nH]c1=O)C(C)=O | ? | -2 | 13% | -19 | 5%
N#Cc1nc(COc2ccccc2)oc1N1CCCCC1 | -2% | 51* | -99% | 83* | .
S=C(NCc1ccco1)Nc1ccc(Br)cc1Cl | 32% | 18* | -5% | 28 | 38%
CCOc1ccc(CNc2ccc(CNc3ncn[nH]3)cc2)cc1 | ? | 6 | 10% | -2 | 45%
COc1ccc(/C=C/C(=O)Nc2cccc(F)c2)cc1S(=O)(=O)N1CCOCC1 | 6.6µM* | 28* | . | 52 | ?
O=C(NCc1ccco1)c1cc(-c2ccco2)on1 | 17% | 31* | -6% | 74* | 96%
O=c1[nH][nH]cc1C=Nc1ccc(Cl)cc1Cl | ? | -1 | . | -34 | ?
CCOC(=O)Nc1ccc2c(c1)OCO2 | ? | 45* | -4% | 66 | 42%
COc1cc(/C=N/NC(=O)CC2(C)OCCCO2)ccc1OCc1ccc(Cl)cc1Cl | -10% | 9 | -12% | 9 | 15%
O=C(NC1=NCCS1)c1cc(Cl)ccc1Cl | 3% | 4 | -8% | -3 | 5%
CN(CC(=O)O)S(=O)(=O)c1ccc2c(c1)NC(=O)CC(=O)N2 | 8% | 5 | . | 14 | 22%
CCSC1=NCCN1C(=O)c1c(-c2ccccc2Cl)noc1C | 13% | -1 | 2% | -1 | -12%
NC(=O)C1CCN(c2nc(-c3cccc([N+](=O)[O-])c3)cs2)CC1 | -19% | . | . | . | ?
O=C(CSc1n[nH]c(-c2cccnc2)n1)Nc1ccccc1[N+](=O)[O-] | 2% | -3 | -6% | 18 | 2%
Cc1occc1C(=O)N1CCN(c2ccc(Cl)cc2)CC1 | 4.7µM* | -1 | -20% | -25 | 15%
O=C(Cn1cc2c(n1)CCCC2)N1CCCc2ccccc21 | -18% | 18* | -16% | 76* | 4%
CCCCNC(=O)CN1C(=O)c2cccc(N)c2C1=O | 48% | 6 | . | 12 | 31%
CC(=C/C(=O)O)/C=C/c1ccc(Cl)o1 | 2% | 50* | -12% | 78* | 16%
COc1ccc2c(c1)C(=O)N(c1ccccc1C)C(=O)C2(C)C | -12% | -1 | . | -12 | -4%
CN(Cc1ccccc1)C(=O)CN1C(=O)NC2(CCCCCCC2)C1=O | ? | . | . | . | 9.3µM*
CN(C)C(CNC(=O)Cc1cccc(C(F)(F)F)c1)c1ccco1 (stereo not given) | ? | -3 | . | 19 | -28%
O=C(O)/C=C\C(=O)Nc1ccccc1C(=O)NC1CCCCC1 | 85% | 42* | 1% | 65* | 50%
SMILES | Pf growth 96h | Cycloheximide cs | NS1 inh | Shiga toxin inh | Pf growth 48h
CSc1ccc(-c2ccco2)nn1 | 0% | 25* | . | 127* | 264%
COCCN(C(=O)COC(=O)CSc1ccc(Cl)cc1)c1c(N)n(CC(C)C)c(=O)[nH]c1=O | 10% | . | . | . | 9%
C=CCSc1nn2c(=O)c3ccccc3nc2s1 | 238% | 35* | -4% | 48* | 185%
COC(=O)c1ccccc1OCC(=O)N1CCN(c2ccc(F)cc2)CC1 | 81% | -2 | 0% | -13 | -3%
O=C(N/N=C1/CC2C=CCC12)c1cccs1 (stereo not given) | 26% | 42* | -10% | 80* | 102%
Cc1cc(C)n2nc(C(=O)NCCc3ccccc3)nc2n1 | 62% | 68* | -3% | 92* | .
Cc1ccc(NC(=O)CSc2ccc(-c3ccco3)nn2)cc1 | 13% | 9 | . | 11 | 10%
Cc1ccc(-c2nnc(SCC(=O)NCCN3C(=O)CSC3=O)n2C)cc1 | 26% | . | . | . | 5%
Cc1c(Cl)cccc1NC(=O)c1ccc(OCC(=O)NCc2ccccc2)cc1 | ? | -5 | 11% | -7 | -16%
